# The list is not random: actives were taken first. Their share in the collection is about 22%.
# CYP2C9 inh: blockers of cytochrome P450 2C9 activity – biochemical, luminescence, ADME assay, primary screen; P11712; CYP2C9 Supersomes, luciferin-H conversion; inhibition, % at 5 µM; hit rate 20% among 96,000;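 active = blocking of liver enzyme CYP2C9 beyond about 50% at 5 µM, limit read from the data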
# Measles CPE: compounds protecting cells from measles virus cytopathic effect, primary screen, measles RdRp inhibitor project, single point, MLSMR library, absorbance; protection (pct of control), % at 4 µM; Measles virus-infected cells, CPE protection; hit rate 1.5% among 140,000; in the data active = protection mostly above about 24%, no sharp cut-off; inactive = mostly below about 26%
# CYP2C19 inhib: blockers of cytochrome P450 2C19 activity – biochemical, luminescence, ADME assay, primary screen; CYP2C19 Supersomes, luciferin-H EGE luminescence, 30 min; AID 778, 2007; inhibition, % at 5 µM; hit rate 21% among 96,000;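 active = CYP2C19 inhibition above a set limit at 5 µM in the primary screen, cut at about 50% in these data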;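 also: plate controls were negative control wells for no effect and 2.5 mM tranylcypromine positive control for full effect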
# Target sequence (P33261 whole entry, looked up): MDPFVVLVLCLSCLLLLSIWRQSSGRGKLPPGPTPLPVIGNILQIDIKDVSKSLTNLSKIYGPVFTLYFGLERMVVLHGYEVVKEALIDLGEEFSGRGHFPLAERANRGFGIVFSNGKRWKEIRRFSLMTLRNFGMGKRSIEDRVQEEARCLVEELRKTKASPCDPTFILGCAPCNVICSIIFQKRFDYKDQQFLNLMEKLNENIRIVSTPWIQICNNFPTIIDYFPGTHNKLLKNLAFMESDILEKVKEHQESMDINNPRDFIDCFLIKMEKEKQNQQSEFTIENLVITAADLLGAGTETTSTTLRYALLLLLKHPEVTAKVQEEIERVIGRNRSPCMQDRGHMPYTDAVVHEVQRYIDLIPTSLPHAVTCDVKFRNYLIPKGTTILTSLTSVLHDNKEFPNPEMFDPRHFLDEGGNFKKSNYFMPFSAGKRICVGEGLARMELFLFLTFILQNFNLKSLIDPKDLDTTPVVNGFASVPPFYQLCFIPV
# CYP2C9 activ: human CYP2C9 activators, primary screen, biochemical, luminescence; Cytochrome P450 2C9 (Homo sapiens), P11712; recombinant CYP2C9, luciferin-H conversion; hits give high values; factor 1 = untreated enzyme, 0 = blocked; activation factor at 5 µM; hit rate 1.4% among 96,000; AID 1024, 2008;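 active = activation factor of 2 or more for CYP2C9 at a 5 µM dose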;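 also: 0 = sulfaphenazole-blocked wells and 1 = vehicle-only wells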
# CYP2C19 activ: human CYP2C19 activators, primary screen, biochemical, luminescence; Cytochrome P450 2C19 (Homo sapiens), P33261; recombinant CYP2C19, luciferin-H EGE luminescence; hits give high values; 0 = fully inhibited enzyme, 1 = untreated enzyme; activation factor at 5 µM; 96,000 tested, under 10 active;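 active = activation factor of at least 2 at 5 µM in the primary screen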;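 also: 0 = wells with 2.5 mM tranylcypromine and 1 = vehicle-only wells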
# Starred values were filed as active, the others as inactive; nt = not tested or not shown.
SMILES,CYP2C9 inh,Measles CPE,CYP2C19 inhib,CYP2C9 activ,CYP2C19 activ
CCC1CCC2(CC1)NC(=O)N(CC(=O)Nc1cc(C)on1)C2=O (stereo not drawn),nt,6,nt,nt,nt
CCN(CC)S(=O)(=O)c1cccc(-c2nnc(SCC(N)=O)n2CCc2ccccc2)c1,nt,15,nt,nt,nt
CCN1C(=O)CC(n2c(C)nc3ccccc32)C1=O (stereo not drawn),-12,7,-12,1.1,1.1
C=CCN(C(=O)c1cccc(S(=O)(=O)N2CCN(C)CC2)c1)c1nc(-c2ccccc2)cs1,77*,7,79*,0.2,0.2
Nc1ccc(C(=O)c2cccs2)cc1,nt,2,nt,nt,nt
CCCCNC(=O)OCCNC(=O)Oc1cccc(C)c1,-3,15,9,1,0.9
COc1ccc(NC(=O)C2CCCN2S(=O)(=O)c2cccc3cccnc23)c(OC)c1 (stereo not drawn),92*,20,31,0.1,0.7
Cc1ccccc1OCc1nnc(SCC(=O)N2CCc3ccccc32)n1C,nt,5,nt,nt,nt
CCOC(=O)C(CSCC(=O)c1ccc(Cl)cc1Cl)NC(=O)OC(C)(C)C (stereo not drawn),88*,13,97*,0.1,0
CC(=O)/C(=N/Nc1ccccc1)N1CCOCC1,-6,2,16,1.1,0.8
Cc1cc(C)n2c(Nc3ccc4c(c3)OCCO4)c(-c3ccccc3)nc2n1,76*,3,36,0.2,0.6
Cc1cc(Cl)c(S(=O)(=O)N2CCSCC2)cc1OCC(N)=O,-205,1,26,3*,0.7
C=CCn1c(SCn2nnc3ccccc3c2=O)nc2scc(-c3cccs3)c2c1=O,72*,5,36,0.3,0.6
O=C(CSCc1ccc(Cl)cc1)NN=C1CCCC1,nt,3,nt,nt,nt
COC(=O)c1ccc(C2C(C(C)=O)=C(C)Nc3ncnn32)cc1 (stereo not drawn),26,3,96*,0.7,0
O=C(COC(=O)c1n[nH]c2ccccc12)Nc1ccc([N+](=O)[O-])cc1,nt,7,nt,nt,nt
O=C(NCc1ccco1)C12CC3CC(CC(C3)C1)C2,nt,26,nt,nt,nt
Fc1ccccc1COc1ccc(Br)cc1CNCc1ccncc1,84*,4,99*,0.2,0
O=C(CC(SCCO)c1ccc2c(c1)OCO2)c1ccco1 (stereo not drawn),72*,7,98*,0.3,0
c1csc(C(c2nnnn2C2CCCC2)N2CCCC3(CCCCC3)C2)c1 (stereo not drawn),56*,8,14,0.4,0.9
O=S(=O)(/N=C(/Sc1ccccc1)c1ccccc1)c1ccccc1,96*,12,96*,0,0
CC(=O)NC1C(c2nc3ccccc3s2)=C(c2ccccc2)C(=O)N1c1ccc(C)cc1 (stereo not drawn),28,8,42,0.7,0.6
Cc1nc2ncnn2c(C)c1CCC(=O)NCCc1ccccc1,-55,100*,2,1.6,1
CC(C)(Oc1ccc(Cl)cc1)C(=O)OCn1nnc2ccccc2c1=O,51*,16,4,0.5,1
CCOc1ccc2nc(Cl)c(C3CC(c4ccco4)=NN3S(=O)(=O)c3ccccc3)cc2c1 (stereo not drawn),nt,11,nt,nt,nt
SMILES,CYP2C9 inh,Measles CPE,CYP2C19 inhib,CYP2C9 activ,CYP2C19 activ
COc1ccc(N2CCN(C(=O)c3ccc(N4C(=O)NC5CC4(C)Oc4ccccc45)cc3)CC2)cc1 (stereo not drawn),26,3,44,0.7,0.6
COc1cccc(N2CCN(Cc3cccnc3)CC2)c1,-13,4,67*,1.1,0.3
COc1ccc(NC(=O)CSc2ncccc2C(=O)OC(C)C)cc1OC,77*,10,92*,0.2,0.1
COc1ccc(-c2coc3cc4oc(=O)c5ccccc5c4cc23)cc1F,nt,5,nt,nt,nt
CCCCn1c(=NC(=O)c2cccnc2)c(C#N)cc2c(=O)n3cccc(C)c3nc21,-2,5,1,1,1
O=C(CCNc1cccc(C(F)(F)F)c1)c1ccco1,-67,5,32,1.7,0.7
CCOC(=O)c1cnn(-c2ccccc2)c1-n1cccc1,27,16,55*,0.7,0.4
C=CCc1ccc(OCCCN2CCCC(C)C2)c(OC)c1 (stereo not drawn),-70,20,14,1.7,0.9
O=C(OCCN1CCCCC1)c1ccccc1Cl,1,16,60*,1,0.4
Cc1ccc2c(c1)N=C(c1ccc(F)cc1)CO2,-11,1,-9,1.1,1.1
COc1ccc(C(C[N+](=O)[O-])c2c(-c3ccccc3)cc3ccccn23)cc1 (stereo not drawn),74*,0,75*,0.3,0.2
O=C(CCCc1c[nH]c2ccccc12)N1CCN(c2ccc(N3CCOCC3)nn2)CC1,32,5,58*,0.7,0.4
COc1ccc(OCCC(=O)Nc2cc(C)on2)cc1,29,6,63*,0.7,0.4
Cc1ccc(S(=O)(=O)N2CCN(S(=O)(=O)c3ccccc3)C2c2ccc(N(C)C)cc2)cc1 (stereo not drawn),88*,6,94*,0.1,0.1
COc1ccc(/C=N/NC(=O)c2nn(-c3ccccc3)c(=O)c3c(N)scc23)cc1,30,51*,5,0.7,1
O=C(c1cnc2n(c1=O)CCS2)N1CCCc2ccccc21,nt,4,nt,nt,nt
Cc1ccc(-c2nc(CSCC(=O)N3CCN(c4ccccn4)CC3)c(C)o2)cc1,-60,5,29,1.6,0.7
O=C(Cn1nnc(-c2ccccc2)n1)N1CCN(S(=O)(=O)c2ccc(Cl)cc2)CC1,-10,3,-17,1.1,1.2
CCN1C(=O)c2c(C)nc3ccccc3c2C1=O,36,11,58*,0.6,0.4
CCCCOC(=O)CCc1nc2ccccc2[nH]1,-6,1,50*,1.1,0.5
CCn1c(CNc2ccc(C)cc2)nnc1SCC(=O)NCc1ccccc1,37,4,78*,0.6,0.2
N#C/C(=C\c1cc([N+](=O)[O-])c(N2CCCCC2)cc1N1CCCCC1)c1nn(-c2ccccc2)c(N)c1C#N,97*,12,69*,0,0.3
CCOC(=O)c1ccccc1NC(=O)c1ccccc1SC,-64,0,14,1.6,0.9

# Screens (PubChem BioAssay)
